A selection: hits, their analogues and other compounds. The true share with any hit is near 3.7%.
V-ATPase pHluor – regulators of yeast V-ATPase proton pumping, primary screen, pHLuorin cytosolic pH fluorescence; response, % at 10 µM; S. cerevisiae; 350,000 compounds, 0.37% hits; in the data active means response mostly above about 7.3%, no sharp cut-off; inactive means mostly below about 5.4%; further: actives read high
PfHsp90 yeast 2 – growth inhibition of PfHsp90-expressing yeast, primary screen, antimalarial PfHsp90 inhibitor project, S. cerevisiae, BacTiter-Glo luminescence, single point, set 2; inhibition, % at 9.4 µM; 310,000 compounds, 0.32% hits; AID 504621, 2011; BacTiter-Glo ATP, 48 h; yeast lacking PDR1 and PDR3 efflux regulators;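 active means every replicate shows inhibition above about 80%, whatever the replicate mean, limit read from the data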
tim23-1 inh – growth inhibitors of tim23-1 mutant yeast, primary screen, luminescence, uHTS. S. cerevisiae tim23-1 growth, BacTiter-Glo luminescence, 24 h. inhibition, % at 20 µM. 330,000 compounds, 1.3% hits;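 active means growth inhibition of the mutant yeast at or above 50%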;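 further: temperature-sensitive mutant grown at 25 °C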
tim10-1 inh – growth inhibitors of tim10-1 mutant yeast, primary screen, luminescence, uHTS | 330,000 compounds, 2.2% hits | S. cerevisiae tim10-1 ts strain growth, BacTiter-Glo, 24 h | inhibition, % at 20 µM | AID 463190, 2010;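 active means inhibition of at least 40%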;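 further: mutant grown at 25 °C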
TIM10 inh – growth inhibitors of isogenic TIM10 control yeast, primary screen, counter-screen for tim10-1 yeast inhibitor project, luminescence, uHTS; S. cerevisiae TIM10 strain growth, BacTiter-Glo luminescence, 24 h; inhibition, % at 10 µM; 330,000 compounds, 1.4% hits;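 active means inhibition of 40% or more at the single tested concentration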;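 further: wild-type TIM10 isogenic control strain grown at permissive 25 °C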
tim10 confirm – growth inhibitors of wild-type TIM10 yeast, confirmation, counter-screen for tim10-1 synthetic lethality project, single concentration, luminescence, S. cerevisiae. 4,600 compounds, 63% hits. S. cerevisiae tim10 strain growth, BacTiter-Glo luminescence, 24 h. shares compounds with TIM10 inh. inhibition, % at 10 µM;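 active means inhibition of yeast growth at or above a set limit in either of two replicates at 10 µM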; further: this counterscreen used the strain with wild-type TIM10
A number is an active result; n = inactive; x = no result shown.

SMILES | V-ATPase pHluor | PfHsp90 yeast 2 | tim23-1 inh | tim10-1 inh | TIM10 inh | tim10 confirm
COc1ccccc1Cn1c(/C=C/c2ccccc2)nc2ccccc21 | n | n | n | n | 42 | n
Cc1c(C(=S)Nc2ccccc2)cnn1-c1ccc([N+](=O)[O-])cc1 | n | n | n | n | 43 | n
C[n+]1c2n(c3ccccc31)N=C(c1ccc(Cl)cc1)CS2 | n | n | n | n | 41 | 44
Cc1cc(=O)c2ccccc2n1CC(=O)NCc1ccccc1 | n | n | n | n | n | x
CC1Cc2ccccc2N1C1=NS(=O)(=O)c2ccccc21 (configuration not stated) | n | n | n | n | 42 | n
CCOC(=O)C1=CN(Cc2cccc(Br)c2)S(=O)(=O)N(CC)C1C (configuration not stated) | n | n | n | n | n | x
CC(C)(C)C1CCc2onc(C(=O)NCc3ccc(F)cc3)c2C1 (configuration not stated) | n | n | n | n | n | x
CN1/C(=C/C(=O)c2cccs2)Sc2ccccc21 | n | x | n | n | 73 | 61
CCCc1ccc(C(C)NC(=S)NCc2ccc(F)cc2)cc1 (configuration not stated) | n | n | n | n | n | x
C(=N\Nc1nc2ccccc2s1)/c1ccco1 | n | n | n | n | n | x
O=C(COc1ccc2c(c1)OCO2)NC12CC3CC(CC(C3)C1)C2 | n | n | n | n | 47 | 33
COc1ccccc1CNS(=O)(=O)c1c(C(=O)N2CCCCC2)c(C)n(C)c1C | n | n | n | n | n | x
O=C(c1cnn2c1NC(c1ccc(Br)cc1)CC2C(F)(F)F)N1CCN(C23CC4CC(CC(C4)C2)C3)CC1 (configuration not stated) | n | x | n | n | 42 | n
O=C(CN(c1cccc(Br)c1)S(=O)(=O)c1ccccc1)N/N=C/c1cc([N+](=O)[O-])ccc1O | n | n | n | n | n | x
Cc1[nH]nc2ncc(C(=O)c3cc(Cl)cc(Cl)c3O)cc12 | n | n | n | n | 63 | 31
COc1ccc(S(=O)(=O)NCCCN2CCCC2=O)c(OC)c1 | n | n | n | n | n | x
COc1ccc(CCNC(=O)c2c[nH]c3ccc(F)cc3c2=O)cc1OC | n | n | n | n | n | x
CCN(C(=O)c1ccc2c(c1)OCO2)C12CC3CC(CC(C3)C1)C2 | n | n | n | n | n | x
O=C(CN1C(=O)c2ccccc2C1=O)c1ccccc1 | n | n | n | n | n | x
CS(=O)(=O)N1CCN(c2ccc(NC(=S)NC(=O)c3cccs3)cc2)CC1 | n | n | n | n | n | x
O=C(CSc1ccc(-c2ccccc2)nn1)c1cccs1 | n | n | n | n | 41 | n
CCN(C(=O)COC(=O)c1ccc(=O)n(Cc2ccccc2)n1)C1CCS(=O)(=O)C1 (configuration not stated) | n | n | n | n | n | x
O=C(N/N=C/c1ccc(Cl)cc1Cl)c1ccc2nc[nH]c2c1 | n | n | n | n | n | x
COc1ccc(O)c(-c2cc(-c3cccc(Br)c3)n[nH]2)c1 | n | 94 | n | n | 53 | 62
COc1cccc2cc(-c3nc4ccccc4o3)c(=O)oc12 | n | n | n | n | 60 | 67
SMILES | V-ATPase pHluor | PfHsp90 yeast 2 | tim23-1 inh | tim10-1 inh | TIM10 inh | tim10 confirm
CCOc1ccc(C(=O)C(CN2CCOCC2)c2ccccc2)cc1 (configuration not stated) | n | n | x | x | x | x
CC(=O)N/N=C/c1ccccc1OCCOc1cccc(C)c1 | n | n | n | n | 47 | 34
COc1ccc(-c2cc(-c3ccc(OC)c(OC)c3)n[nH]2)c(O)c1 | n | n | n | n | 47 | n
CC(C)NC(=S)NC(c1ccccc1)(c1ccccc1)c1ccccc1 | n | n | n | n | 45 | 49
N/C(=N\OC(=O)N1CCOCC1)c1ccccc1 | n | n | n | n | n | x
CC(=O)Nc1cccc(Oc2nc(-c3ccccn3)nc3ccccc23)c1 | n | n | n | n | 45 | 33
COc1ccc(Cl)cc1NC(=O)CSc1nnc(COc2ccccc2)n1N | n | n | n | n | n | x
COC(=O)c1ccccc1NC(=O)C1CCCC1 | n | n | n | n | n | x
O=C(COC(=O)c1cc([N+](=O)[O-])ccc1NCCO)Nc1cccc(S(=O)(=O)N2CCCC2)c1 | n | x | n | n | n | x
O=[N+]([O-])c1ccc(O)c(/C=N/n2cnc3ccccc32)c1 | n | n | n | n | 41 | 66
CCOc1ccc(OCCCC(=O)NC2=NCCS2)cc1 | n | x | n | n | n | x
OC(CNCc1ccco1)Cn1c2ccc(Br)cc2c2cc(Br)ccc21 (configuration not stated) | n | n | n | n | 46 | 65
Cc1ccc(-c2nc(N)sc2C)cc1 | n | n | n | n | n | x
Cc1ccc(S(=O)(=O)c2c(C)nn(C(C)(C)C)c2OC(=O)C(C)(C)C)cc1 | n | n | n | n | n | x
c1ccc2cc(CSCc3nc4ccccc4[nH]3)ccc2c1 | n | n | n | n | 53 | n
Cc1c(Cl)ccc2sc(NC(=O)C3CC3)nc12 | n | n | n | n | 44 | 38
Cc1ccc(S(=O)(=O)NCC(=O)OCC(=O)N(CCC#N)c2ccccc2)cc1 | n | n | n | n | n | x
CSc1ccc(/C=N/NC(=O)CN2CCN(Cc3ccc(Cl)cc3)CC2)cc1 | n | n | n | n | 41 | n
O=C(Nc1ccc2c(c1)OCCO2)c1ccc(Br)cc1 | n | n | n | n | n | x
CCC(C)n1c(-c2ccco2)nc2nc3ccccc3nc21 (configuration not stated) | x | x | n | n | 46 | n
COc1ccccc1/C=C/C1(C(=O)NC2CCCC2)CC(=O)N1c1ccc(F)cc1 (configuration not stated) | n | n | n | n | 41 | n
O=C(NCC(=O)N(c1ccccc1)C(C(=O)NC1CCCC1)c1cccnc1)c1cccs1 (configuration not stated) | n | n | n | n | n | x
CCN1C(=O)/C(=C/c2nc3ccccc3c(=O)[nH]2)c2ccccc21 | n | n | x | x | x | x
